# Pf Dd2 inh: qHTS Primary assay for Inhibitors of Plasmodium falciparum Dd2 growth in vitro; P. falciparum Dd2 growth, SYBR Green, 72 h; Potency, µM (top dose mostly 28.9 µM), for inactives: at the top dose activity, negative = inhibition, usual class: inhibitors; 4.3% of 120,000 active; active = well fitted inhibition curve with a large enough effect;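 note: plate controls were DMSO vehicle for no effect and reference drug for full effect; nearly all actives have a fitted effect of over 65% in size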
#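 Infected erythrocytes (Dd2, 0.3% parasitemia, 2.5% hematocrit final) are added to compound in RPMI-1640/Albumax II medium, grown 72 h at 37C in low oxygen, then lysed with saponin/Triton-X containing SYBR Green and read by fluorescence.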
# Numbers without * were called inactive; i = inactive; [ ] = another dose, or the depositor's remark. Many of the other results were omitted from the sample, so hits are more common in it than they were. Potency is the fitted concentration of half-maximal effect.
SMILES,Pf Dd2 inh
O=C(CCC(F)(F)F)NC1CC(=O)N(Cc2ccccc2Cl)C1 (stereo not drawn),-1.3%
O=C1C2=C(Nc3ccccc3SC2c2ccc(Cl)c(Cl)c2)c2ccccc21 (stereo not drawn),3.55µM*
Cc1ccsc1C(=O)N1CCC(c2n[nH]c(=O)n2Cc2ccc(F)cc2)CC1,-5.9%
CNC(=O)[C@@H]1CN(C(=O)c2nn(C)c3ccccc23)C[C@H]1c1n[nH]c(C)n1,37.9%
Cc1ccn2c(Nc3ccc4c(c3)OCO4)c(-c3ccc(O)cc3)nc2c1,12.6µM*
Cc1cc(C(=O)N[C@@H]2CCC[C@@H](C(=O)N3CCN(C)CC3)CC(=O)N(C)C2)nn1C,-15.5%[44.1 µM]
O=C(NC[C@H]1OC[C@@H](NC2CCC(F)(F)CC2)[C@@H]1O)c1ccccc1,9.8%[44.1 µM]
CC(C)NC(=O)NC[C@H]1O[C@@H](CC(=O)NCCN(C)C)[C@H](O)[C@@H]1O,53.2%[44.1 µM]
COCc1nc(C2CC(Nc3ccnc4cc(Cl)ccc34)C2)cc(=O)[nH]1 (stereo not drawn),2.51µM*
COc1cccc(NC(=O)[C@@H]2C[C@H](c3ccc(F)cc3)N([S+](C)(=O)[O-])C2)c1,6.31µM*
COc1ccccc1C(CC(=O)NCC(C)C)c1cn(C)c2ccccc12 (stereo not drawn),i
Cc1cc(C)c([S+](=O)([O-])c2nnn3c2nc(N2CCOCC2)c2ccccc23)c(C)c1,8.91µM*
CC1=C[C@@H](CO)[C@H](C(C)C)C[C@H]1Cc1nnc(Cc2c[nH]c3ccccc23)o1,i
CN(C)C[C@@H]1CN(C2CCOCC2)C[C@H]1NC(=O)C1CC=CCC1 (stereo partly drawn),3.6%
CCNc1ncc(-c2nc3cc(S(=O)(=O)NC(C)C)ccc3n2C(C)C)cn1,-11.3%
O=C(O)C[C@@H]1CCN(C(=O)c2ccccc2)C[C@@H]1CCN1CCN(c2ccccn2)CC1,-8.0%
O=[N+]([O-])c1cc(-c2nc(-c3ccco3)no2)ccc1NCc1ccccc1,-8.0%
Cc1ccc(CN(C)Cc2cnc(S(=O)(=O)C(C)C)n2CCc2ccccc2)o1,-27.3%
O=C(Nc1ccccc1)c1ccc(Cn2ccn3nc4c(c3c2=O)CCCC4)cc1,-14.8%
COC(=O)c1ccc2c(c1)N(Cc1cc(C)ccc1C)C(=O)c1ccccc1S2,i
CCOC(=O)N1CCc2c(sc(NCc3cccs3)c2C(=O)Nc2ccc(OC)cc2OC)C1,-6.3%
CN1CC(=O)N(C2CCNC2)Cc2c(NC3CCOC3)ncnc21 (stereo not drawn),2.8%
CN1Cc2ccc(NCc3ccccc3)nc2C(C)(C(=O)NCCOc2ccccc2)C1 (stereo not drawn),-7.2%[44.1 µM]
Cc1cccc(C)c1CN1CC2(COCC1=O)CN(c1ccc(C(F)(F)F)cn1)C2,-1.2%[44.1 µM]
CN1CC(=O)N(c2ccc([N+](=O)[O-])cc2)Cc2c1ncnc2N1CCN(c2ncccn2)CC1,-2.8%
SMILES,Pf Dd2 inh
Cc1ccc(C)c(NC(=O)Cn2cc(C(=O)c3ccc(Cl)cc3)c(=O)c3ccc(C)nc32)c1,-10.2%
CN(C(=O)c1ccccc1F)C1CCc2ccccc21 (stereo not drawn),-19.1%[44.1 µM]
COc1ccc(OCCn2c(C(C)Oc3ccccc3)nc3ccccc32)cc1 (stereo not drawn),-28.1%
CCN(CC)CCNC(=O)c1cn(CCOC)c(=O)c2c1c1ccccc1n2C,10µM*
CCOc1ccccc1CN1CCC2(CCN(C(=O)C3CC3)CC2)Oc2ccccc21,-30.2%
CCn1c(C(=O)N2CCC(C(=O)NCCc3ccccc3)CC2)cc2sccc21,-22.7%
CC(C)CCN1CCC(N2CCN(S(=O)(=O)c3ccc(Cl)cc3)CC2)C1=O (stereo not drawn),-0.3%
CCc1cn[nH]c1C1CCCN(C(=O)c2ccc(Cn3nnnc3C)cc2)C1 (stereo not drawn),10.3%
Cn1ncc(CN2CCc3nc(-c4ccc(F)cc4F)[nH]c3C2)c1C1CC1,11.2µM*
CCC1(C(=O)Nc2ccc(C)cc2)CCCCC(=O)N1 (stereo not drawn),-24.2%
O=C(Nc1ccc2oc(-c3cccc(F)c3)nc2c1)c1ccc2ccccc2c1,1µM*
COc1ccc(Br)c2c1-c1nc(NC(=O)c3ccccc3SC)sc1C2,-5.4%
Cc1nc(N2CCC(C(=O)NC3CCCCCC3)CC2)cc(C(F)(F)F)n1,i
COc1ccc(C2Cn3nnc(C(=O)N4CCC(C(=O)NCc5cccc(F)c5)CC4)c3CO2)cc1 (stereo not drawn),-2.1%
O=C(NCC12CCCC=C1N(Cc1ccccc1)C(=O)CC2)c1ccncc1 (stereo not drawn),-26.1%
COc1ccc(-c2ccccc2NC(=O)C2CCCN(CC=C(C)C)C2)cc1 (stereo not drawn),7.94µM*
CS(=O)(=O)c1ccc(CN[C@@H]2CO[C@H](CNC(=O)Nc3ccccc3)[C@H]2O)cc1,-23.0%[44.1 µM]
COc1ccc(CC(=O)Nc2ccc(N3CCC(NCCc4c(C)n[nH]c4C)CC3)cc2)cc1,-21.9%
CC(C)[C@@H]1CN(C(=O)c2nc3ccccc3[nH]c2=O)C[C@H]1NS(C)(=O)=O,-6.1%
O=C(CCCc1ccccc1)N1CC(c2noc(COc3ccccc3)n2)C1,-8.4%
CNC(=O)[C@@H]1C[C@H](n2cc(CN(C)C(=O)Nc3ccc(C)c(C)c3)nn2)CN1,2.1%
Cn1cccc1CN1CCCC12Cc1ccccc1CNC2=O (stereo not drawn),i
Cc1cc2nc3n(c(=O)c2n1CC(=O)Nc1ccccc1Cl)CCCCC3,-13.8%
CC1(C(=O)N2CCN(c3ncccn3)CC2)CCOCC1,0.7%
COc1ccc(CN2C(=O)[C@@H]3C[C@@H](CN3C3CCN(C)CC3)Oc3ccccc32)cc1,10µM*
SMILES,Pf Dd2 inh
CC(C)(O)CCc1cccc(C(=O)NCC(O)c2ccncc2)c1 (stereo not drawn),0.9%
Cc1cnc(-c2ccccc2)n1CCNC(=O)NCc1ccccc1,i
CCN(C(=O)c1cc2c(Cl)nc3ccccc3c2s1)c1cccc(Cl)c1,10µM*
CCNC(=O)c1coc(COc2ccc3c(c2)C(c2ccc(F)cc2)N(C(=O)CC(C)C)CC3)n1 (stereo not drawn),1.41µM*
CCCn1ccc2oc(C)c(C(=O)NCc3ccccc3)c2c1=O,-8.7%
CC1CCN(C(=O)[C@@H](C)C2CC[C@@]3(C)CC[C@H](NC(=O)c4cnccn4)[C@@H](C)[C@@H]3[C@H]2O)CC1 (stereo partly drawn),-25.4%
CN1CCN(c2nc3c(c(=O)[nH]2)CCN(Cc2ccc(F)cc2F)CC3)CC1,35.3%[5.79 µM]
CCN(CC)C(=O)c1sc2c(c1C)c(=O)n(-c1ccc(C)c(C)c1)c(=O)n2Cc1cc(=O)n2c(C)cccc2n1,-7.1%
CC(C)NC(=O)c1ccc(CC2CCN(C)CC2)cc1,-20.2%
CCN(Cc1ccccc1)Cc1c(O)ccc2c(=O)c(-c3ccccc3Cl)c(C(F)(F)F)oc12,8.91µM*
Cc1nn(-c2ccc(C(C)(C)C)cc2)c(C)c1[C@@H]1C=C[C@@H](NC(=O)c2cccs2)C1,-7.4%[44.1 µM]
CN1C(=O)c2cccn2CC1C(=O)NCCCN1CCCc2ccccc21 (stereo not drawn),i
O=C(NCc1cccc(Cl)c1)c1ccc2nc(N3CCCCC3)sc2c1,i
COc1ccc(CCN(C)C(=O)CC(c2cccc(F)c2)c2cn(C)c3ccccc23)cc1OC (stereo not drawn),2µM*
COc1ccc(CCC(=O)N2CCC(c3nc(C4CCOCC4)no3)CC2)cc1,-7.7%
Cc1ccc(-c2ccc3nnc(CNC(=O)CSc4ccncc4)n3n2)cc1,-6.7%
COCCOCc1nc(C2CCN(S(=O)(=O)c3c(C)noc3C)CC2)no1,-5.8%
COc1ccc2cc1Nc1ccc(cc1)C[C@H](NCC1CC1)C(=O)N(C)[C@@H](C(=O)NCc1ccccc1)C2,-25.4%
Cc1ccc(/C=C/c2onc(C)c2S(=O)(=O)N2CCC(C(=O)N3CCC(N(C)C(C)C)CC3)CC2)cc1,10µM*
CCOC(=O)C1=C(CN(CC)Cc2ccccc2)NC(=O)NC1c1ccc(OC)cc1 (stereo not drawn),i

# From PubChem BioAssay
